Measurements: publication PMC12864922, “TDP-43 directly inhibits mRNA accumulation in neurites through modulation of mRNA stability”
The full ranking holds about 9,900 sequences; the median of “r (bound/input frequency ratio)” is about 0.7, and the highest 2% start at about 6.5. This is one part of a sample in which the highest values are shown more often than they occur.

B1: ENSMUSG00000028439.214|Fam219a|183:189;217:221 (ssRNA)
RNA: GGGAGUUCUACAGUCCGACGAUCGCUUCGAUAUCCGCAUGCUAUCUGGAACCUGGGUUCUGGUCCCAGCCUCGGCAUUCUCCCUGAGCUCCUAAGCAAUUCCCAGGCUUCUCUAGGGCUUCAGUUCUCACAACUGGAAAAUAAAGAGUAGCUGACAUCACCGACAGAGUCUUUUCAUACCAGAAGGAAUUUCUUCACAGGAGUUUCUGCAAAAGACUAUGACAUCACACACACUGUGGUCUCACGAGGUACCUGGAGGUCAUACUGCACGGACAUGGGAAGUACGUGAAGAUUUAUUUCGGGACUCUUGCGGUCGCACUAGUGUGGAAUUCUCGGGUGUCAAGG
B2: ENSMUSG00000004113.200|Cacna1b|94:98 (ssRNA)
RNA: GGGAGUUCUACAGUCCGACGAUCGCUUCGAUAUCCGCAUGCUACCUGAUCUCUGGCUCUGAGCAUCGUGGAUGAGGUACGGCCUCAGGAAGCAUCGGGUGGAUUGGGUGGGAGCUGCUCAGAGCAGCACGGGGGCUACACACUUAGGGACAUUGACAGUGUCCAUCAGCAUGUCAGAGAAGCAGCUGUAGUGCCCGUGUUUCUCCCUGAGUCAUGGGUUCUGAAGAAGCCAGAGCGGCACAAUGCGUGCUUGCAUGAGGCACUUUCAGCCUUUUUAAAUCUGACUCUCAGGGAUGGGAUGCCUCUCUUGCGGUCGCACUAGUGUGGAAUUCUCGGGUGUCAAGG
B3: ENSMUSG00000090935.682|Synj2bp (ssRNA)
RNA: GGGAGUUCUACAGUCCGACGAUCGCUUCGAUAUCCGCAUGCUAACUGUCAGGAGCUCUCUCUCUCUGCUUAGAAUCAUCCAGACAGCGGGCUGGUCAGCCCACAUUAAAUAAGAACAUGUGGGACUAGAAUUCAGUCAACAAUGACAUGUUUCAUCAGGUGGUUAAAAUGUACAGAUUCUGUUGGAAAUGUUCCAUGGUAUUUCAAUAGCCAGAAUGAAGAACUGGGCUAAGUCCAGAGCUCUGCUCUCUGAGCAUCUGCCCCAGAUACAGAGGCAGAGUAUGAAGUGGAACAUUGUUUUAUUCUCUUGCGGUCGCACUAGUGUGGAAUUCUCGGGUGUCAAGG
B4: ENSMUSG00000029028.246|Lrrc47|180:184 (ssRNA)
RNA: GGGAGUUCUACAGUCCGACGAUCGCUUCGAUAUCCGCAUGCUAUCCUCGUGGCAGACCCUGGACAACGCUGGUAGCUGUUCUCCAUGAGACACGGCUGCUCACAGGUCCCUUUGAGUGGCUGUGGCAAGUACUCACCUACUAAGUGUUUAGGGUGGAGCUAUCCUGUGCUCACCCUGUCUCCCCCCAGUUCCUGCUGUUCCCUCCAGCCCAGCCCAGCCCAGCACACAGAUUCAUUGAGAUUUUUGAAACUGUUUUUACAGAUUCAAGCAGAACGCCUCUUUGUUCUAAUAAAAACCCUUGGUCUCUUGCGGUCGCACUAGUGUGGAAUUCUCGGGUGUCAAGG
B5: ENSMUSG00000061578.401|Ksr2 (ssRNA)
RNA: GGGAGUUCUACAGUCCGACGAUCGCUUCGAUAUCCGCAUGCUAUUAAUGUACAGACAUCUGGAUCAAGGGAUUAAAAAAAAAAGAAUCAGUCUCUUCCCGGAGGAAGCAUCCGGGGGAAAUGUAUUCCUUCGCCCUGCAAGGAGCCAAUGGGAAGAGAGGGGACCAUAUAGUUAGAGACAUUCCCUACCCCCCGACCACUGACCCGUCCAGACCCUCGCUUCUUACAAUGCCUCUUCUUCUGCCAGACCAGCCACCUGCCCCACUAACACCAAAUGGCUUCUGUCCCUGCUUCACGUUGCAAACUCUUGCGGUCGCACUAGUGUGGAAUUCUCGGGUGUCAAGG
B6: ENSMUSG00000061578.1371|Ksr2 (ssRNA)
RNA: GGGAGUUCUACAGUCCGACGAUCGCUUCGAUAUCCGCAUGCUACUUACAUCUCUGACCCAGUGAUCUUUCUAGGGGUCUGUCACAUGUCCCAACAGGUGGACAGCUCUCCAAGUCACCAACCUGAGGAAAAUAUCCCUCCUUGUAAAAAGGCUUUCUCUUUGUAAAUGAUUCUGUUGCCUUUUUCUAAACACAAAGUAUAUAUACCUAUAAAUGCUAUAUAUAUUAUAUAUGUGUAUAUACAUAAAGACUACUUCUUGUACAGCCCUCCACGGACCUCAGGCCCACUGUUUUCUCCAUGUCUGCUCUUGCGGUCGCACUAGUGUGGAAUUCUCGGGUGUCAAGG
B7: ENSMUSG00000022095.129|Fam160b2|254:258 (ssRNA)
RNA: GGGAGUUCUACAGUCCGACGAUCGCUUCGAUAUCCGCAUGCUACAGCUGGUUCCUCUCUGGCGCCUUCUGAACCCGUCUCAGCAAGUCCGAAACACCUGGGCAGAGAGGUCAUUGACCAGGGAUGGGGGCCCUUGCCCUCUGAAUCCUGCCCAGUGCCCAGGGGUCCAGGUGGAAUGUGGUCCUGGGGACUAUAGGAACUCAAGGUACAGAUGGGACAGGGCACCCCAACUCCAAACCCCAGAAGCCUAGUGAGGCUAGGCCGAGACACAAGCAGAUAGCUCUGGCAUUGUUCUUCCAUACUCCUCUUGCGGUCGCACUAGUGUGGAAUUCUCGGGUGUCAAGG
B8: ENSMUSG00000042529.446|Kcnj12 (ssRNA)
RNA: GGGAGUUCUACAGUCCGACGAUCGCUUCGAUAUCCGCAUGCUAAGCCCAUCUGGUGCUGUGCACCUGGUCCUUGUCCAGCCGAGGGCCUGGGGGCAGAAGAACACACCAUAGGGAGGCCCUUGUAUGGGUGUCUGCCCUAUGUGAGGUCAUAGAAUGUUAAAUCUAUUUUAAACGGUGAAACUGGAGAAUUUUCAUGUUAUUUUCAAUAAUAGUGGUAUCUAAAGAUGUAGGCAACAAGACUAGACCACAUUAAAUGCAUUUUGAUCUCUUUGAAUGCUACUGUGUUGAGAUGUGCGUCUCACCUCUUGCGGUCGCACUAGUGUGGAAUUCUCGGGUGUCAAGG
B9: ENSMUSG00000022095.98|Fam160b2|79:83 (ssRNA)
RNA: GGGAGUUCUACAGUCCGACGAUCGCUUCGAUAUCCGCAUGCUAGGGGAAGCCCCCUCUUCCUGCUCUACCCUCCUGGAGGCUGUUGCAAAAUUCCCAACUGCCUCCUGGCAGAGGCCCAAACAUACCUCUGCGCCCAGGCGGGGGCAGCUGCUAACAAGAGCCCUGGCGCAGCUGCAGCCAGGGCAGGCGAGAGCCUUGGAGCUGGGUGCCAGGCUCCAGCUCCAGCUCCAGCUGGUUCCUCUCUGGCGCCUUCUGAACCCGUCUCAGCAAGUCCGAAACACCUGGGCAGAGAGGUCAUUGACCUCUUGCGGUCGCACUAGUGUGGAAUUCUCGGGUGUCAAGG
B10: ENSMUSG00000090935.122|Synj2bp|46:51;222:232 (ssRNA)
RNA: GGGAGUUCUACAGUCCGACGAUCGCUUCGAUAUCCGCAUGCUAUUCGUGAGAUACCGAAAGCAGCUUUGAAAUGCUUGCUGUCUUCCACACACACCAAUGAACUCUCUCUCUCACUCACCAUCUCUGACAUCCUCCCAUAUUCUUUCUCCUCCACAUAGCCAAUACAAGAUUUAAAGUGACUGCUUAUCACCCAAAACCCUGCUAUUCAAAAUCUCCUAUUCUAAUGGAAGAGUACAGGGGUUAUUUGAAGAAAAGCUGUGGUGCACACACACACGGGGAAGCCUUGCUUAGAAUGAAUGAGACUCUUGCGGUCGCACUAGUGUGGAAUUCUCGGGUGUCAAGG
B11: ENSMUSG00000058297.93|Spock2 (ssRNA)
RNA: GGGAGUUCUACAGUCCGACGAUCGCUUCGAUAUCCGCAUGCUAAGGGAGGGCAGGCAGCUGAAAGCUGAGCGUCCUCCCCAAAUUGGGCUGAUUUGAUAUGAAAGCCCCACCACGGUCUUGUGGUGAUGAGGCAGGACCUGUACACACAGCAAGGCUUACUAUCCGUCUCCUGACAUCCGAAGAGCUCGUCGCAGGUGUGUCUAAUGGCCCUUGGGCUGCACGUGGUUAAGCAUAGCUGUCUCUGUGGCCCAACACAAAGAGGUAAACUUACUUAAAACACAGGGGUUUUGUUGCUGUUUGUUCUCUUGCGGUCGCACUAGUGUGGAAUUCUCGGGUGUCAAGG
B12: ENSMUSG00000004113.177|Cacna1b|55:59;63:67;78:82;232:236 (ssRNA)
RNA: GGGAGUUCUACAGUCCGACGAUCGCUUCGAUAUCCGCAUGCUAGUAACUUUAAAAAAAAAGUCAACAUGUAGGAAGGUCUCCAUUUUGCAUUGUUUCACACACUUCAUACCAAUGUUCCUCAUACUUUCUACCCUGCCUGGGAUGUCCCCAAUGACCCUGGCUCCUCUGCUCAACCAAGUGCCUGAUCUCUGGCUCUGAGCAUCGUGGAUGAGGUACGGCCUCAGGAAGCAUCGGGUGGAUUGGGUGGGAGCUGCUCAGAGCAGCACGGGGGCUACACACUUAGGGACAUUGACAGUGUCCAUCUCUUGCGGUCGCACUAGUGUGGAAUUCUCGGGUGUCAAGG
B13: ENSMUSG00000042529.443|Kcnj12 (ssRNA)
RNA: GGGAGUUCUACAGUCCGACGAUCGCUUCGAUAUCCGCAUGCUAGAUGAAGCAGCUGCCCUGAGCCCAUCUGGUGCUGUGCACCUGGUCCUUGUCCAGCCGAGGGCCUGGGGGCAGAAGAACACACCAUAGGGAGGCCCUUGUAUGGGUGUCUGCCCUAUGUGAGGUCAUAGAAUGUUAAAUCUAUUUUAAACGGUGAAACUGGAGAAUUUUCAUGUUAUUUUCAAUAAUAGUGGUAUCUAAAGAUGUAGGCAACAAGACUAGACCACAUUAAAUGCAUUUUGAUCUCUUUGAAUGCUACUGUGCUCUUGCGGUCGCACUAGUGUGGAAUUCUCGGGUGUCAAGG

These binders were tested against TDP-43 (Homo sapiens, UniProt Q13148 1-414) (assay: RNA Bind-n-Seq with designed 260-mer pool; 25 mM Tris-HCl, 150 mM KCl, 3 mM MgCl2, BSA (printed 500 mg/mL), 20 units/mL SUPERase IN; pH not stated; 500 nM RNA pool, 1 h, 4 C; TDP-43 5, 50, 500 nM; high values mean tight binding). Details: protein: recombinant; tags: SBP (GST cleaved off with PreScission; pGEX-GST-SBP).
Chain of TDP-43 (Q13148 whole entry): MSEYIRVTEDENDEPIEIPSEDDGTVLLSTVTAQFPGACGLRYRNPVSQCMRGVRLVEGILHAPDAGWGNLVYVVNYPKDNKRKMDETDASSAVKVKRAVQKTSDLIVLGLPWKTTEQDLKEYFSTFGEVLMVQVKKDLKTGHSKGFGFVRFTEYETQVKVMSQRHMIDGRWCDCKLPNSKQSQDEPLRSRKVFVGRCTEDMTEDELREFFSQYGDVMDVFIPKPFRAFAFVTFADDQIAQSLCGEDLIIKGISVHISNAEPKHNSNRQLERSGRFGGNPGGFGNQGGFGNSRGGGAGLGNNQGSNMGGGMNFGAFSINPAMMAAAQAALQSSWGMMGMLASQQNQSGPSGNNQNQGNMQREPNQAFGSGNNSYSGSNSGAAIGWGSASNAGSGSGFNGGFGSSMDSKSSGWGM
Summary of the method: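 For each oligo, R gives binding as its mapped-read-normalized abundance after pulldown divided by its abundance in input. Bead-captured SBP-tagged TDP-43 (5, 50 or 500 nM) was incubated with 500 nM of an in vitro-transcribed 260-nt 3′ UTR oligo pool for 1 h at 4 °C in 25 mM Tris-HCl, 150 mM KCl, 3 mM MgCl2, BSA and SUPERase IN on streptavidin beads. Washed, biotin-eluted RNA was reverse transcribed, PCR-amplified and sequenced.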

| Binder | binding signal |
| --- | --- |
| B1 | 0.393 R (bound/input frequency ratio) |
| B2 | 0.929 R (bound/input frequency ratio) |
| B3 | 0.473 R (bound/input frequency ratio) |
| B4 | 0.573 R (bound/input frequency ratio) |
| B5 | 0.446 R (bound/input frequency ratio) |
| B6 | 0.0492 R (bound/input frequency ratio) |
| B7 | 0.357 R (bound/input frequency ratio) |
| B8 | 1.1 R (bound/input frequency ratio) |
| B9 | 0.706 R (bound/input frequency ratio) |
| B10 | 2.71 R (bound/input frequency ratio) |
| B11 | 0.528 R (bound/input frequency ratio) |
| B12 | 0.533 R (bound/input frequency ratio) |
| B13 | 1.32 R (bound/input frequency ratio) |
